Assay [1] in a line: qHTS profiling of the MIPE4 collection as inhibitors of Plasmodium falciparum (3D7) proliferation (AID 743344).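 Note: scaled between DMSO vehicle wells and 0.29 µM artemisinin as full inhibition.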 The conditions noted are these: P. falciparum 3D7 in erythrocytes, SYBR Green DNA fluorescence, 72 h; at 28.5 µM unless noted. Put shortly:
(§1)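 Erythrocytes infected with P. falciparum (0.3% parasitemia, 2.5% hematocrit) incubated with compounds 72 h at 37 C, 5% CO2. Lysis with saponin/Triton buffer containing SYBR Green I, overnight at room temperature in the dark; DNA fluorescence (485/535 nm) normalised to 0.29 uM artemisinin and DMSO.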
(qHTS replaces the single test concentration by a dilution series.)

Assay [2] can be described thus: qHTS profiling of the MIPE4 collection as inhibitors of Plasmodium falciparum (DD2) proliferation (AID 743345). The conditions noted are these: P. falciparum Dd2 in erythrocytes, SYBR Green DNA, 72 h; at 28.5 µM unless noted. Put shortly: as §1
Assay [3] in a line: qHTS profiling of the MIPE4 collection as inhibitors of Plasmodium falciparum (DD2) proliferation (Rep 2) (AID 743346). The conditions noted are these: P. falciparum Dd2 in erythrocytes, SYBR Green DNA, 72 h; at 28.5 µM unless noted. The method in brief:
as §1

A short description of assay [4]: qHTS profiling of the MIPE4 collection as inhibitors of Plasmodium falciparum (HB3) proliferation (AID 743347).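 Note: plate controls were DMSO vehicle wells for no effect and artemisinin wells for full effect.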 To be noted: P. falciparum HB3 in erythrocytes, SYBR Green DNA, 72 h; at 28.5 µM unless noted. The method in brief:
as §1

Regarding `CC[C@]12C=CCN3CC[C@@]4(c5cc([C@@]6(C(=O)OC)C[C@H]7C[C@@H](C(C)(F)F)CN(Cc8c6[nH]c6ccccc86)C7)c(OC)cc5N(C)[C@H]4[C@@](O)(C(=O)OC)[C@H]1OC(C)=O)[C@@H]32`, in assay [1], the parasite growth, % of DMSO control is 17%. Besides, the parasite growth remaining, % of DMSO control (lower = more inhibition) in assay [2] came out at 12.3%. In addition, the parasite growth, % of control (lower = inhibition) in assay [3] came to 24.8%. In assay [4], this compound had a growth, % of control of 16.3%.

For the compound `CC(C)(O)Cn1c(NC(=O)c2ccc(-c3cn[nH]c3)s2)nc2cc(CN3CCOCC3)ccc21`, in assay [1], the parasite growth, % of DMSO control was 6.03%. The parasite growth remaining, % of DMSO control (lower = more inhibition) in assay [2] worked out at 7.56%. In addition, the parasite growth, % of control (lower = inhibition) in assay [3] is 9.94%.

As for `COc1cc(C(C)C)c(Oc2cnc(NC(CO)CO)nc2N)cc1I`, in assay [1], the parasite growth, % of DMSO control is 82.2%. Moreover, in assay [2], the parasite growth remaining, % of DMSO control (lower = more inhibition) was 86.9%. Besides, in assay [3], the parasite growth, % of control (lower = inhibition) came to 60.9%. This compound registered a growth, % of control in assay [4] of 97.9%.

Turning to `CCC(C(=O)O)C1CCC(C)C(C(C)C(O)C(C)C(=O)C(CC)C2OC3(C=CC(O)[C@@]4(CC[C@](C)(C5CC[C@@](O)(CC)C(C)O5)O4)O3)C(C)CC2C)O1` (some centres not stated), in assay [1], the parasite growth, % of DMSO control turned out to be 9.07%. The parasite growth remaining, % of DMSO control (lower = more inhibition) in assay [2] worked out at 6.02%. Also, in assay [3], the parasite growth, % of control (lower = inhibition) came out at 7.13%. This compound also had a growth, % of control in assay [4] of 16.9%.

Consider `CC(C)(O)CC[C@@H](O)[C@](C)(O)[C@H]1CC[C@@]2(O)C3=CC(=O)[C@@H]4C[C@@H](O)[C@@H](O)C[C@]4(C)[C@@H]3CC[C@]12C`, for which the parasite growth, % of DMSO control in assay [1] came to 385%. For the same compound, in assay [2], the parasite growth remaining, % of DMSO control (lower = more inhibition) was 110%. In addition, the parasite growth, % of control (lower = inhibition) in assay [3] is 122%.

Consider `O=C1NC(O)CCN1[C@@H]1O[C@H](CO)[C@H](O)[C@H]1O` (some centres not stated), for which, in assay [1], the parasite growth, % of DMSO control was 98.9%. The parasite growth remaining, % of DMSO control (lower = more inhibition) in assay [2] is 97.8%. Besides, in assay [3], the parasite growth, % of control (lower = inhibition) was 109%. In addition, the growth, % of control in assay [4] was determined as 59.2%.

Take `COc1cc(OC)cc(-c2ccc3ncc4ccc(=O)n(-c5ccc(N6CCNCC6)c(C(F)(F)F)c5)c4c3c2)c1`: the parasite growth, % of DMSO control in assay [1] amounted to 5.19%. For the same compound, in assay [2], the parasite growth remaining, % of DMSO control (lower = more inhibition) is 5.58%. In addition, the parasite growth, % of control (lower = inhibition) in assay [3] turned out to be 18.6%. Further, the growth, % of control in assay [4] came out at 9.36%.

In turn, `CCCNS(=O)(=O)Nc1ncnc(OCCOc2ncc(Br)cn2)c1-c1ccc(Br)cc1` showed a parasite growth, % of DMSO control in assay [1] of 102%. In addition, in assay [2], the parasite growth remaining, % of DMSO control (lower = more inhibition) came out at 99.9%. The parasite growth, % of control (lower = inhibition) in assay [3] was determined as 82.3%.

As to `CCc1cnn2c(NCc3ccc[n+]([O-])c3)cc(N3CCCC[C@@H]3CCO)nc12`, the parasite growth, % of DMSO control in assay [1] came to 14.9%. In addition, the parasite growth remaining, % of DMSO control (lower = more inhibition) in assay [2] came out at 14%. Besides, the parasite growth, % of control (lower = inhibition) in assay [3] came out at 12.6%.

Source of the values: PubChem BioAssay (NCATS).
